Assay outcomes: PubChem, Sanford-Burnham Center for Chemical Genomics
CYP2C9 inh = inhibitors of human CYP2C9. CYP2C9 Supersomes, luciferin-H conversion, luminescence. inhibition, % at 5 µM. 96,000 compounds, 20% hits;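 active = blocking of liver enzyme CYP2C9 beyond about 50% at 5 µM, limit read from the data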
Target sequence (P11712 whole entry, looked up): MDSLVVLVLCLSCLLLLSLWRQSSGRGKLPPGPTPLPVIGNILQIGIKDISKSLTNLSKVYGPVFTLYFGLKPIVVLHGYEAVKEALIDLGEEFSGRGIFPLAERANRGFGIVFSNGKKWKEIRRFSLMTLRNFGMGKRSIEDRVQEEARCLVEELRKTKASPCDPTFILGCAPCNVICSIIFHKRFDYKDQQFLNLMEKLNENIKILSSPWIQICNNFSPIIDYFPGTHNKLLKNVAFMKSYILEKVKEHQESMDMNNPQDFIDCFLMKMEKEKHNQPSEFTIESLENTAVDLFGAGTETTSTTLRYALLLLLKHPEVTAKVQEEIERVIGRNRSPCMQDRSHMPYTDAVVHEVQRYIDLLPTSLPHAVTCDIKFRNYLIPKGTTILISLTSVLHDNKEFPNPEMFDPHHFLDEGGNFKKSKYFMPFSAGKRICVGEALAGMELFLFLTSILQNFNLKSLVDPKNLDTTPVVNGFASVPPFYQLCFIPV
CYP2C9 activ = CYP2C9 (human) activation. P11712. recombinant CYP2C9, luciferin-H conversion, luminescence; stronger effect = higher value; factor 1 = untreated enzyme, 0 = blocked. activation factor at 5 µM. 96,000 compounds, 1.4% hits. AID 1024;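 active = activation factor of 2 or more for CYP2C9 at a 5 µM dose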;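 note: 0 = sulfaphenazole-blocked wells and 1 = vehicle-only wells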
CYP2C19 inhib = blocks human cytochrome P450 2C19; inhibition, % at 5 µM; P33261; 96,000 compounds, 21% hits; CYP2C19 Supersomes, luciferin-H EGE luminescence, 30 min;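 active = CYP2C19 inhibition above a set limit at 5 µM in the primary screen, cut at about 50% in these data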;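 note: plate controls were negative control wells for no effect and 2.5 mM tranylcypromine positive control for full effect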
PLAP activator = human PLAP activation. P05187. purified PLAP enzyme, luminescent substrate read-out; stronger effect = higher value. activation fold at 20 µM. 96,000 compounds, 1.2% hits. AID 696; in the data active = activation fold above about 2
CYP2C19 activ = cytochrome P450 2C19 (human) activation | activation factor at 5 µM | recombinant CYP2C19, luciferin-H EGE luminescence; stronger effect = higher value; 0 = fully inhibited enzyme, 1 = untreated enzyme | P33261 | 96,000 tested, under 10 active;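 active = activation factor of at least 2 at 5 µM in the primary screen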;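 note: 0 = wells with 2.5 mM tranylcypromine and 1 = vehicle-only wells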
The depositor's hits bear a star. Most compounds without a hit are left out; they make up all but 31% or so of the library.

SMILES | CYP2C9 inh | CYP2C9 activ | CYP2C19 inhib | PLAP activator | CYP2C19 activ
COC(=O)c1[nH]c2ccc(Br)cc2c1NC(=O)CN1CCN(C2CCCCC2)CC1 | 18 | 0.8 | 39 | 1.6 | 0.6
O=C1CCCc2nn(-c3ccccc3)c(-c3ccncc3)c21 | 18 | 0.8 | 7 | 1 | 0.9
CC(C)N=C(NC#N)SCc1ccccc1F | 49 | 0.5 | 85* | 1.2 | 0.2
COc1ccc(C(C(=O)NC2CCCCC2)N(CC2CCCO2)C(=O)CNC(=O)c2ccco2)cc1 (centres undefined) | -12 | 1.1 | 3 | 1.6 | 1
CCn1c(SCC(=O)Nc2ccc(C(C)=O)cc2)nc2ccccc21 | -15 | 1.1 | -8 | 1.1 | 1.1
CCOC(=O)N1CCN(C(=O)/C(=C/c2ccccc2OC)NC(=O)c2ccccc2)CC1 | 14 | 0.9 | 10 | 1.2 | 0.9
COC(=O)c1ccccc1N1C(=O)[C@@H]2C(c3ccc(Br)cc3)=NO[C@@H]2C1=O | 46 | 0.5 | 99* | 1.1 | 0
Cc1ccc(-c2cc(-c3cccc(F)c3)n[nH]2)c(O)c1 | 70* | 0.3 | 26 | 1.5 | 0.7
CCc1nc(SCC(=O)N2CCN(c3ccccc3)CC2)c2oc3ccccc3c2n1 | 14 | 0.9 | 11 | 1.1 | 0.9
CC(C)OCCCNc1nc2c([nH]1)c(=O)n(C)c(=O)n2C | 0 | 1 | -4 | 0.9 | 1
Cc1cc(C)c2[nH]c(=O)c(C(c3nnnn3C3CCCC3)N3CCOCC3)cc2c1 (centres undefined) | -10 | 1.1 | -14 | 1.2 | 1.1
CCCN(CCC)C(=O)Cn1c(=O)n(CCCCC(=O)NC2CCCC2)c(=O)c2ccccc21 | 46 | 0.5 | 19 | 1.2 | 0.8
Cc1ccc2nc(SCC(=O)Nc3ccc4sc(C)nc4c3)c(C#N)cc2c1 | 10 | 0.9 | 10 | 0.9 | 0.9
O=C(CN1CCc2ccccc2C1)c1cccs1 | 24 | 0.8 | 92* | 0.8 | 0.1
Cc1ccccc1NC(=O)CSc1[nH]c(=O)cc(C)c1C#N | 81* | 0.2 | 63* | 1 | 0.4
O=C(CSCc1ccccc1)Nc1cccc(C(=O)Nc2ccccc2C(=O)O)c1 | 95* | 0 | 10 | 1.3 | 0.9
Clc1ccc(-n2ncc3c(NCCN4CCOCC4)ncnc32)cc1 | 2 | 1 | 13 | 1.1 | 0.9
CNc1cc(CSC)nc(SCc2ccc(Cl)cc2Cl)n1 | -1 | 1 | -6 | 1 | 1.1
COc1cccc(CC(=O)Nn2c(C)nc3ccccc3c2=O)c1 | 87* | 0.1 | 40 | 0.9 | 0.6
Cc1ccc2c(c1)nnn2C1CCN(S(=O)(=O)c2ccc(C(=O)NC3CCCC3)cc2)CC1 | 50* | 0.5 | 21 | 1 | 0.8
CC1C(=NO)C(C)C(c2ccccc2)NC1c1ccccc1 (centres undefined) | 30 | 0.7 | 98* | 1.1 | 0
CCOC(=O)N1CCN(C(=O)C(C)(C)Oc2ccc(Cl)cc2)CC1 | 84* | 0.2 | 74* | 1.6 | 0.3
COc1ccc(S(=O)(=O)N2CCN(CCC(=O)Nc3ccccc3F)CC2)cc1 | 94* | 0.1 | 87* | 0.8 | 0.1
O=C(O)c1ccc(N2CCCCCC2)c(N2C(=O)c3ccccc3C2=O)c1 | -9 | 1.1 | -24 | 1.1 | 1.2
C=CCn1c(Cc2csc(N)n2)nnc1SCc1ccc(C(=O)OC)cc1 | 73* | 0.3 | 94* | 1 | 0.1
SMILES | CYP2C9 inh | CYP2C9 activ | CYP2C19 inhib | PLAP activator | CYP2C19 activ
COc1ccc(C2=CC(c3ccc(C)cc3)n3nnnc3N2)cc1 (centres undefined) | 86* | 0.1 | 75* | 1.1 | 0.3
C=C(C)C1CCC(C)=C1CC(C)(C)/C=N\n1cnnc1 (centres undefined) | 63* | 0.4 | 86* | 1.3 | 0.1
Cc1ccc2c(c1)N(CC(=O)O)C(=O)CO2 | -5 | 1 | 5 | 0.9 | 0.9
CCN(CCO)c1ncnc2c1sc1nc(CC(C)C)c3c(c12)CC(C)(C)OC3 | 69* | 0.3 | 20 | 1.4 | 0.8
CCOc1ccccc1N(CC(=O)NC1CCCC1)C(=O)CCC(=O)Nc1cc(C)on1 | 83* | 0.2 | 83* | 1.7 | 0.2
O=C1Nc2ccccc2OC1CC(=O)N1CCN(c2cccc(C(F)(F)F)c2)CC1 (centres undefined) | 72* | 0.3 | 28 | 1.5 | 0.7
COCCN(CCOC)S(=O)(=O)c1ccc(C(=O)Nc2nc(C)c(C(C)=O)s2)cc1 | -8 | 1.1 | -13 | 1 | 1.1
CCN(CC)S(=O)(=O)c1ccc(-c2nnc(SC)o2)cc1 | 0 | 1 | 10 | 1.1 | 0.9
CC1(C)CC2CC(C)(CN2C(=O)c2cc(-c3ccccc3O)on2)C1 (centres undefined) | 73* | 0.3 | 54* | 1.3 | 0.5
